# Assay outcomes as filed in PubChem.
# Compounds with a hit are over-represented: about 1.2% of the library has one in this group of screens.
# RGS8-Gao: modulates binding of RGS8 to human Galphao; P09471; multiplexed bead flow cytometry; actives lie on both sides; response (percent of control binding), % at 10 µM; 220,000 tested, 0.34% active; in the data active means response below about 60% or above about 140%; inactive means in between;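 further: Galphao activated as the GDP aluminium fluoride complex binding bead-coupled RGS8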
# Target sequence (P09471 whole entry, looked up): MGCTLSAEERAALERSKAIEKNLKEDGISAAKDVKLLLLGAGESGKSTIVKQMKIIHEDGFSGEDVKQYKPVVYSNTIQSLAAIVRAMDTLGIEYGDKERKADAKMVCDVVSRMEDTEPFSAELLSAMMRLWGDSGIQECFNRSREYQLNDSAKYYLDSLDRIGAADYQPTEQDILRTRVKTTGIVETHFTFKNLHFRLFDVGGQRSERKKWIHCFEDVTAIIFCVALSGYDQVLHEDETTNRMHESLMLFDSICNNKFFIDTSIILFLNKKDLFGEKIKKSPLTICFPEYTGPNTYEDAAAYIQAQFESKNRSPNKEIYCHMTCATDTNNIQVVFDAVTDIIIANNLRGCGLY
# GSH fluor: compound fluoresces at 488/530 nm on GSH beads. GSH beads flow cytometry, compound fluorescence 488/530 nm; active compounds read high. 190,000 tested, 0.25% active. fluorescence (KMESF) at 10 µM; in the data active means fluorescence above about 89;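 further: glutathione beads carrying GST-tagged Bcl family fusion proteins plus one bare bead set; values are compound well signal with DMSO vehicle wells as background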
# RGS4-Gao reg: modulates binding of RGS4 to human Galphao; Multiplexed bead flow cytometry; actives lie on both sides; binding response (% of control), % at 10 µM; 220,000 tested, 0.33% active; AID 1415; in the data active means binding response below about 49% or above about 150%; inactive means in between;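 further: fluorescent Galphao activated with aluminum fluoride binding bead-coupled RGS4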
# Avidin bead fluor: avidin bead compound fluorescence profile; Avidin beads, compound fluorescence 488/530 nm, flow cytometry; active compounds read high; fluorescence (KMESF) at 10 µM; 220,000 tested, 0.38% active; AID 1775; in the data active means fluorescence above about 47
# RGS7-Gao reg: regulators of human RGS7-Galphao interaction. AID 1439. 220,000 tested, 0.35% active. Multiplexed bead flow cytometry, RGS7-Galphao binding; actives lie on both sides. binding response (% of control), % at 10 µM. P09471; in the data active means binding response below about 49% or above about 150%; inconclusive means no clear call, values can overlap the other calls; inactive means in between;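 further: fluorescent Galphao held in activated GDP-AlF4 state binding bead-coupled RGS7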
# RGS16-Gao: modulates binding between human RGS16 and Galphao. O15492+P09471. bead-based flow cytometry RGS16-Galphao binding, fluorescence; actives lie on both sides. binding response (% of control), % at 10 µM. 220,000 tested, 0.38% active;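 further: Galphao activated by GDP with aluminum fluoride before binding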
# RGS-Gao: RGS4-Galphao interaction regulator (human); shares compounds with RGS16-Gao; multiplexed bead flow cytometry, RGS–Galpha-o binding; RGS4–Galpha-o binding response, % at 10 µM; 1,600 tested, 99% active; AID 1504;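 further: fluorescently labeled Galpha-o bound to GDP with aluminium fluoride binding biotinylated RGS beads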
# Target sequence (P09471 whole entry, looked up): as above
# Target sequence (P49798 whole entry, looked up): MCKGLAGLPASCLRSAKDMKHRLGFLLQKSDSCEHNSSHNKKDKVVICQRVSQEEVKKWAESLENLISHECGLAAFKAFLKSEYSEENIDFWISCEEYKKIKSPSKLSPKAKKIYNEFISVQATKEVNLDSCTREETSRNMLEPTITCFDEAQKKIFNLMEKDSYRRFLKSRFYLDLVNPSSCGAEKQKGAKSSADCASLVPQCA
# Biotin-avidin: biotin-avidin bead binding disruption counter-screen | shares compounds with RGS16-Gao | streptavidin beads, fluorescein-biotin binding, flow cytometry | inhibition, % at 10 µM | 1,700 tested, under 10 active | AID 1783;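 active means inhibition above 50%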;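 further: median green fluorescence of gated singlet beads compared with DMSO control wells; 0% = DMSO wells and 100% = complete loss of bead fluorescence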
# RGS8-Gao single: confirmation of regulators of human RGS8-Galphao interaction; shares compounds with RGS16-Gao; bead-based flow cytometry RGS8-Galphao binding, fluorescence; actives lie on both sides; binding response (% of control), % at 10 µM; 1,700 tested, 3% active; AID 1836; in the data active means binding response below about 72% or above about 130%; inactive means in between;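 further: Galphao activated as GDP AlF4 complex before binding bead RGS8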
# RGS7-Gao confirm: confirmation of regulators of human RGS7-Galphao interaction; shares compounds with RGS16-Gao; response (percent of control binding), % at 10 µM; bead-based flow cytometry RGS7-Galphao binding; actives lie on both sides; 1,700 tested, 7.8% active; AID 1837; in the data active means response below about 75% or above about 130%; inactive means in between;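 further: fluorescent Galphao activated with GDP and aluminum fluoride binding bead-coupled RGS7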
# RGS16-Gao single: confirmation of regulators of human RGS16-Galphao interaction; 1,700 tested, 4% active; bead-based flow cytometry, RGS16-Galphao binding; actives lie on both sides; response (% of control binding), % at 10 µM; shares compounds with RGS16-Gao; AID 1838; in the data active means response below about 74% or above about 130%; inactive means in between;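 further: Galphao activated as the GDP aluminium fluoride complex binding bead-coupled RGS16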
# RGS4-Gao confirm: RGS4-Galphao interaction regulation, single point confirmation; 1,700 tested, 4% active; RGS4-Galphao binding, multiplexed bead flow cytometry; actives lie on both sides; binding response (% of control), % at 10 µM; shares compounds with RGS16-Gao; in the data active means binding response below about 74% or above about 130%; inactive means in between
# RGS19-Gao conf: confirmation of regulators of human RGS19-Galphao interaction; shares compounds with RGS16-Gao; bead-based flow cytometry RGS19-Galphao binding; actives lie on both sides; response (percent of control binding), % at 10 µM; 1,700 tested, 5% active; AID 1841; in the data active means response below about 50% or above about 160%; inactive means in between;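 further: 100% = no compound control and 0% = blank background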
# Starred values were filed as active, the others as inactive; i = inactive; ? = inconclusive; . = not tested or not shown; [ ] = dose if it differs, or a comment. Unless noted, how the calls were made is not given here.
SMILES,RGS8-Gao,GSH fluor,RGS4-Gao reg,Avidin bead fluor,RGS7-Gao reg,RGS16-Gao,RGS-Gao,Biotin-avidin,RGS8-Gao single,RGS7-Gao confirm,RGS16-Gao single,RGS4-Gao confirm,RGS19-Gao conf
CNC(=O)c1ccccc1Sc1ccccc1CO,80.9,.,93.8,7,?,97.5,.,0.0,109.6,106.1,111.5,105.8,106.3
CCOC(=O)CN1C(=O)S/C(=C/c2ccc3c(c2)n(C)c(=O)n3C)C1=O,83.8,9,85.2,4,83.8,23.2*,85.2*,-2.2,101.1,97.4,99.3,98.0,114.4
COc1ccc(-c2noc(CCC(=O)O)n2)cc1,95.7,23,94.6,11,95.1,94.0,.,.,.,.,.,.,.
CCCNC(=O)c1ccc(CN2CCc3ccccc3C2)cc1,34.0*,15,16.2*,1,21.8*,21.2*,.,-0.4,98.5,100.4,99.7,97.6,102.2
O=P(CCO)(c1ccccc1)c1ccccc1,90.2,15,104.1,28,165.8*[activator],99.6,104.1*,-0.1,99.3,101.5,100.8,100.6,107.5
Cc1c(N2CCCC2)cc2c(c1NC(=O)c1ccccc1Cl)C(C)(C)CC2(C)C,130.4,.,155.8*[activator],7,?,154.8,.,-0.9,98.2,79.8,95.2,94.6,74.5
O=C(NCc1ccccn1)C(C(=O)c1ccc(F)cc1)n1ccccc1=O (stereo not given),101.5,18,104.3,56*,110.5,101.3,.,.,.,.,.,.,.
CC(C)OCC(O)CS(=O)(=O)Cc1ccccc1 (stereo not given),73.3,9,68.5,8,79.4,-90.2*,68.5*,0.8,99.5,103.0,102.4,102.4,90.0
COc1ccccc1OCc1csc(NC(=O)c2ccco2)n1,3.4*,47,-19.4*,-5,-7.5*,-41.5,.,1.1,105.4,104.0,109.5,102.1,115.6
CCN(C(=O)COC(=O)/C=C/c1ccccc1[N+](=O)[O-])C1CCS(=O)(=O)C1 (stereo not given),93.2,16,98.2,26,96.8,103.1,.,.,.,.,.,.,.
O=C(CSc1nccc(=O)[nH]1)c1cc2ccccc2o1,96.7,.,97.2,7,?,93.6,.,.,.,.,.,.,.
Cc1cc(C(=O)NCCN2CCOCC2)ccc1[N+](=O)[O-],94.5,12,94.2,12,88.8,91.6,.,.,.,.,.,.,.
CC(C)c1ccc(N(CC(=O)NN=C2CCN(C)CC2)S(=O)(=O)c2ccccc2)cc1,109.9,11,109.0,5,117.8,108.0,.,.,.,.,.,.,.
COC(=O)C1=C(C)N(Cc2ccco2)C(=O)/C1=C\c1ccc(N(C)C)cc1,130.2,7,110.8,14,109.9,230.9*[activator],110.8*,-0.2,100.0,98.1,102.0,101.4,106.0
CC(c1ccccc1C(O)(c1ccccc1)c1ccccc1)N(C)C (stereo not given),13.7*,9,16.8*,-3,7.0*,-42.8,.,1.0,104.4,107.1,108.4,106.7,90.8
Cc1ccc(NC(=O)CN(C)CC(=O)Nc2ccc(N3CCOCC3)cc2)c(C)c1,101.1,9,99.0,3,102.3,106.3,.,.,.,.,.,.,.
O=C(C(Cc1ccc(Cl)cc1)NS(=O)(=O)c1ccccc1)N1CC[C@@]2(O)CCCC[C@H]2C1 (stereo not given in full),99.8,9,101.1,22,97.5,101.2,.,.,.,.,.,.,.
O=C(COc1ccc(Cl)cc1Cl)Nc1ccc(CN2CCCCC2)cc1,102.7,13,101.7,12,?,100.7,.,.,.,.,.,.,.
O=C(NCCN1CCN(S(=O)(=O)c2ccc([N+](=O)[O-])cc2)CC1)C(=O)Nc1ccccc1,89.3,25,130.9,152*,221.4*[activator],86.8,130.9*,-1.6,99.1,102.2,101.4,99.7,106.6
COc1cc(CC(=O)Nc2ccccc2N2CCCCC2)cc(OC)c1OC,102.3,18,100.7,24,100.6,102.5,.,.,.,.,.,.,.
CCN1/C(=C/C=C/c2oc3ccc4ccccc4c3[n+]2CC)Oc2ccc3ccccc3c21,125.6,205*,538.5*[activator],59*,616.5*[activator],368.9*[activator],.,-0.9,126.9*[activator],526.5*[activator],264.1*[activator],431.3*[activator],457.9*[activator]
COc1ccc(Nc2nc3[nH]c(=O)cc(O)c3s2)cc1,15.8*,14,23.4*,2,20.7*,12.3*,.,-1.2,99.0,86.7,95.5,94.3,70.3
Cc1ccc(S(=O)(=O)N(C)c2ccc(C(=O)N3CCc4ccccc4C3)cc2)cc1,101.3,12,98.1,10,90.0,99.4,.,.,.,.,.,.,.
CCOC(=O)c1cc2cc(CC(=O)c3ccc(OCC)cc3O)ccc2o1,98.6,8,100.9,13,101.8,99.8,.,.,.,.,.,.,.
N#CC(C(=O)OC1CCCCC1)c1nc2ccccc2nc1N1CCOCC1 (stereo not given),95.8,4,119.4,110*,171.3*[activator],105.9,119.4*,.,.,.,.,.,.
SMILES,RGS8-Gao,GSH fluor,RGS4-Gao reg,Avidin bead fluor,RGS7-Gao reg,RGS16-Gao,RGS-Gao,Biotin-avidin,RGS8-Gao single,RGS7-Gao confirm,RGS16-Gao single,RGS4-Gao confirm,RGS19-Gao conf
Cc1ccc2c(C(=O)CN3CCN(c4ccccc4)CC3)c(C)[nH]c2c1,98.8,24,96.6,5,99.0,98.5,.,.,.,.,.,.,.
O=C(c1ccc(S(=O)(=O)NCc2ccco2)cc1)N1CCN(Cc2ccc3c(c2)OCO3)CC1,158.3*[activator],13,122.0,8,120.1,336.4,122.0*,-1.2,100.0,96.8,99.8,98.2,100.7
COc1ccc(NC(=O)Nc2nnc(-c3ccccc3SCc3ccccc3)s2)cc1,.,33,.,.,.,.,.,0.1,102.6,104.5,105.4,102.8,103.6
COc1ccc(Cn2c(CCC(=O)Nc3ccc(C)cc3)nc3cccnc32)cc1,101.3,36,156.0*[activator],53*,110.9,154.0,.,0.2,102.3,99.1,95.2,97.1,68.5
CC1(C)Cc2c(sc3c2c(=N)n(Cc2ccco2)c(=O)n3Cc2ccc(F)cc2)CO1,98.3,24,97.7,22,96.9,94.5,.,.,.,.,.,.,.
O=C(NNC(=O)C1CCCO1)c1ccccc1Cl (stereo not given),.,17,.,.,.,.,.,1.6,100.3,99.9,101.2,100.2,99.0
